The values that follow come from the supplement of paper PMC10849652.

Targets with a hit are over-represented here; the source holds about 7,900 in all. About 0.6% of all pairs of compound and target were hits.

Sequence of UniProt Q05655 (Q05655 whole entry, looked up): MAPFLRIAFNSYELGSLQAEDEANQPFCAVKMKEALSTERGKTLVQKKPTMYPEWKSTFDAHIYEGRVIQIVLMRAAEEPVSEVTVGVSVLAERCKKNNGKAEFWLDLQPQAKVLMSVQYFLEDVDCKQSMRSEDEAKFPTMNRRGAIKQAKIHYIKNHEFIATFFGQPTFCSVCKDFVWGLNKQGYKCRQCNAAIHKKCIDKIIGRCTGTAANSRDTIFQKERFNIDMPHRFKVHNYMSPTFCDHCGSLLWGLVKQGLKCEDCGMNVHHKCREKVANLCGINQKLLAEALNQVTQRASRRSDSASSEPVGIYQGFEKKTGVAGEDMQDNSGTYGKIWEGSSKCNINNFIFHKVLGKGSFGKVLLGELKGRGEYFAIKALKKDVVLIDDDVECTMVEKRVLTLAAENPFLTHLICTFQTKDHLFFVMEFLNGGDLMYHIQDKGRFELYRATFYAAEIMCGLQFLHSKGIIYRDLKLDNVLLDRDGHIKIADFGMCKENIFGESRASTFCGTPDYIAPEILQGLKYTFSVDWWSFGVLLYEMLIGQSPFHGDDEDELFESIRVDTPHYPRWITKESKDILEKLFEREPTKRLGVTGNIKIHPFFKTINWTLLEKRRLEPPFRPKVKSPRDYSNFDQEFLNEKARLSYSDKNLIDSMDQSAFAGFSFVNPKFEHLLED
Sequence of UniProt P28070 (P28070 whole entry, looked up): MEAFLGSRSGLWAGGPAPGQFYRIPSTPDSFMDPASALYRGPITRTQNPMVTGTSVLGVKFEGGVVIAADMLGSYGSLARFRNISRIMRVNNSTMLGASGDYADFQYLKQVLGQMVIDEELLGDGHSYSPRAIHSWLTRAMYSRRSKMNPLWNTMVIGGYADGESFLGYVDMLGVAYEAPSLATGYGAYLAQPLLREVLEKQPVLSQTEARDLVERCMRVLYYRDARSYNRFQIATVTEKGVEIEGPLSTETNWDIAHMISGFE
Sequence of UniProt Q16512 (Q16512 whole entry, looked up): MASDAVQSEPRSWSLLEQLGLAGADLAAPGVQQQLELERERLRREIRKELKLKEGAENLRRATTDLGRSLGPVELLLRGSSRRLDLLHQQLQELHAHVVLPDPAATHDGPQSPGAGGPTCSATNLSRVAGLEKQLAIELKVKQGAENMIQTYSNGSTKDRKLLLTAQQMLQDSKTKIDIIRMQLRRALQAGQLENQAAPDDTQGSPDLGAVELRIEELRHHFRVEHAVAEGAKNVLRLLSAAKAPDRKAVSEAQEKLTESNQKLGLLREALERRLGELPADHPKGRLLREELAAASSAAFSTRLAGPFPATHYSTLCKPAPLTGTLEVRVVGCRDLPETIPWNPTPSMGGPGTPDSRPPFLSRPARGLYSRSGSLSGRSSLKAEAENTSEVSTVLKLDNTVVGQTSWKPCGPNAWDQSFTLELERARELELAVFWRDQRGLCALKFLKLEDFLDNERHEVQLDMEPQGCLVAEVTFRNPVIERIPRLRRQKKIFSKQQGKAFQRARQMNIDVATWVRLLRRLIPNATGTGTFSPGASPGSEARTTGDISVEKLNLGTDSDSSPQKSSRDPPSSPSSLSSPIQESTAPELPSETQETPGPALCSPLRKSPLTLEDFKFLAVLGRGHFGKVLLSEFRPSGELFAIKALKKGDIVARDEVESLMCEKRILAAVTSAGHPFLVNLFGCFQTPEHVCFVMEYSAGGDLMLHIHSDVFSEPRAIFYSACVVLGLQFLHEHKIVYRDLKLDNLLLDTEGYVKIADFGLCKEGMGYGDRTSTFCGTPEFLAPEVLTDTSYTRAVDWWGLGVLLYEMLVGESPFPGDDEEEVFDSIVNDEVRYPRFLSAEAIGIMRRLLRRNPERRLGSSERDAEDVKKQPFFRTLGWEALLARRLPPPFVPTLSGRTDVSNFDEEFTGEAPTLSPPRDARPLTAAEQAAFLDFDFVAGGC
Sequence of UniProt O75340 (O75340 whole entry, looked up): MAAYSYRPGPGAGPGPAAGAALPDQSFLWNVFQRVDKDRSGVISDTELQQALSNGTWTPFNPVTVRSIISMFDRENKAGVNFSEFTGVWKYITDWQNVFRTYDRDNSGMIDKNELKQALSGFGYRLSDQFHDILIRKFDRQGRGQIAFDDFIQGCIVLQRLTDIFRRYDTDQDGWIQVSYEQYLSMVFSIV
Sequence of UniProt Q8TAP8 (Q8TAP8 whole entry, looked up): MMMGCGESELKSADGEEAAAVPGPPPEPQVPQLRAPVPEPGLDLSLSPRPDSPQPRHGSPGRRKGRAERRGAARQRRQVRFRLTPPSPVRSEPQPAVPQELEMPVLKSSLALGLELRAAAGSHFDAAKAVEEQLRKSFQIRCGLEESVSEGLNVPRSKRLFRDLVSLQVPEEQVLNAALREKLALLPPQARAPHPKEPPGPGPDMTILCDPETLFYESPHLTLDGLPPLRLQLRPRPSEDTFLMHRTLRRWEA
Sequence of UniProt Q92968 (Q92968 whole entry, looked up): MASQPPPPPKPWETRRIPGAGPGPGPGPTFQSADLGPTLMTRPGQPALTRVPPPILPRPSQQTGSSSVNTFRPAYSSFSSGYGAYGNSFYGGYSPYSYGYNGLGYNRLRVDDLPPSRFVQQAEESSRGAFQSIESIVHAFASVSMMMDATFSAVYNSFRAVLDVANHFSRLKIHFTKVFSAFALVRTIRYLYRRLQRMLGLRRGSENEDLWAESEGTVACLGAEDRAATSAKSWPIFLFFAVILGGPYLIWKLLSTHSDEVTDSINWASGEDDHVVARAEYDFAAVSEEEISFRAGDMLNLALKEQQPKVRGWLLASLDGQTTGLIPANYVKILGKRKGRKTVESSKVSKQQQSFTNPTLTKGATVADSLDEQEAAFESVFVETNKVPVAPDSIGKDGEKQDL
Sequence of UniProt Q15365 (Q15365 whole entry, looked up): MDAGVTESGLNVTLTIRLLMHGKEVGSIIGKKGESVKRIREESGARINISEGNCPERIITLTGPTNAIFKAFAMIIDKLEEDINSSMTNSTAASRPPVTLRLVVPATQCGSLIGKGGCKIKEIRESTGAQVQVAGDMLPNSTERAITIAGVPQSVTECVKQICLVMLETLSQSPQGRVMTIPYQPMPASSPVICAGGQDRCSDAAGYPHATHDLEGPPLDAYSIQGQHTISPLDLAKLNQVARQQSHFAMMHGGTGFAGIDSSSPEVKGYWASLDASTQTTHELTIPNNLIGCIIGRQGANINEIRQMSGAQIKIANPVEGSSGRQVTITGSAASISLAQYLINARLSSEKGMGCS
Sequence of UniProt P35998 (P35998 whole entry, looked up): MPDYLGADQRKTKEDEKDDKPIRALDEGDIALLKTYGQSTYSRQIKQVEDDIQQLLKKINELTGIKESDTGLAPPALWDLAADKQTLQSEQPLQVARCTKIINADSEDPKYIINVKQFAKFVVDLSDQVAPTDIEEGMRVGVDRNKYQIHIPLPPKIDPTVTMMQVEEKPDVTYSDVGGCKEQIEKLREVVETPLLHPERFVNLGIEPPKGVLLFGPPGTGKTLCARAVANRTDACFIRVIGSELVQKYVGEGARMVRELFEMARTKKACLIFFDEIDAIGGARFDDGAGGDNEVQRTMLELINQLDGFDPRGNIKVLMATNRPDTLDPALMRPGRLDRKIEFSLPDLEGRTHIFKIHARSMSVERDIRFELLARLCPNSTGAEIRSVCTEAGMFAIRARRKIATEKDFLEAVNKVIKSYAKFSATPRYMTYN
Sequence of UniProt Q96PU8 (Q96PU8 whole entry, looked up): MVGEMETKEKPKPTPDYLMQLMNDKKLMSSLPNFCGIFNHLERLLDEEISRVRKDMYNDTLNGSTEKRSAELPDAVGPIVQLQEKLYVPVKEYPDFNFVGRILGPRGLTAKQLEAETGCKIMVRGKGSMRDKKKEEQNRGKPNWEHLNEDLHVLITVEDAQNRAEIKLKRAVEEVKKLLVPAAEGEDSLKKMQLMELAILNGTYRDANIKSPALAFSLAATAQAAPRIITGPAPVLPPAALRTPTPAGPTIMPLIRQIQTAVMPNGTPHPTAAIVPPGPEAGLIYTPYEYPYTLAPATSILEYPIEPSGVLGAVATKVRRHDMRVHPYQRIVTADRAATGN
Sequence of UniProt Q5VTL8 (Q5VTL8 whole entry, looked up): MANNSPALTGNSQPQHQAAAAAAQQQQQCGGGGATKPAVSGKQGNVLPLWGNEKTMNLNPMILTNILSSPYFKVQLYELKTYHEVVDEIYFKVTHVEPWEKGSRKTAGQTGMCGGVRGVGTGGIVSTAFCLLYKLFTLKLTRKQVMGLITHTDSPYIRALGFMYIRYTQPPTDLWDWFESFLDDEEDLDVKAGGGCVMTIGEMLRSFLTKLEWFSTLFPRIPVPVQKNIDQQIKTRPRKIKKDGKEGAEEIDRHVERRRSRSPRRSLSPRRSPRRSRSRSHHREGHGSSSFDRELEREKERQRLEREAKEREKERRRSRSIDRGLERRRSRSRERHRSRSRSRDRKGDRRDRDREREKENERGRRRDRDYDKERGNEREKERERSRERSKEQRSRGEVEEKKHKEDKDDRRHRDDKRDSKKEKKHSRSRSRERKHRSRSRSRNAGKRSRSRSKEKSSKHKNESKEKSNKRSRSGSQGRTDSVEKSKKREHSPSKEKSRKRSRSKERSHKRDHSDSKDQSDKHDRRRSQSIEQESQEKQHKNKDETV
Sequence of UniProt Q9UNM6 (Q9UNM6 whole entry, looked up): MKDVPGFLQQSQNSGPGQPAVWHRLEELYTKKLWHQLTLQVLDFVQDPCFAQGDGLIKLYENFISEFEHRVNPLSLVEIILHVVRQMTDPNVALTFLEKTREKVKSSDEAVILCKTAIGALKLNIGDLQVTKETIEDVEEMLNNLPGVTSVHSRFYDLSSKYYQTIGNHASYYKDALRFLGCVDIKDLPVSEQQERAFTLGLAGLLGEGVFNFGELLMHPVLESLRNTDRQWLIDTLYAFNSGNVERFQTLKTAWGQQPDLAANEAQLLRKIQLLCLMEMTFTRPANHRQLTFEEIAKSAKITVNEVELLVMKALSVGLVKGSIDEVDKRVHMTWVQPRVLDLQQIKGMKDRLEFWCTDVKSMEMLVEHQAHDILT
Sequence of UniProt Q15121 (Q15121 whole entry, looked up): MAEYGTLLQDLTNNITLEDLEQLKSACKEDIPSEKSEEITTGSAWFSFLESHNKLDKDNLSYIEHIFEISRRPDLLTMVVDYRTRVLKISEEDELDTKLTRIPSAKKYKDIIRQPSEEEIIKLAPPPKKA

Compound in this experiment: CCN(CCCOc1ccc2c(Nc3cc(CC(=O)Nc4cccc(F)c4)[nH]n3)ncnc2c1)CCOP(=O)(O)O [barasertib]
In words: log2 fold change, soluble protein after heating vs DMSO (PISA); higher = thermal stabilisation; K562 cells, 10 uM, 30 min; active = over 0.2 and 3.5 SD of the protein, either way, in both replicates (recomputed). The gist of the method: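 K562 cells at 2×10^6 cells/mL were treated with 10 μM compound for 30 min. Aliquots were heated for 3 min across 48°C-58°C, pooled, and extracted in PBS with 0.5% NP-40 at 4°C; soluble protein was the supernatant after 21,000xg for 90 min. Soluble protein was quantified by TMTpro 16plex LC-MS/MS with channel sums equalised, and reported as log2 fold change in thermal stability against DMSO controls, with values from duplicates.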
Turning to PSMC2 (UniProt P35998), the log2 fold change was -0.053 (inactive).
Take PSMB6 (UniProt P28072): the log2 fold change was -0.04 (inactive).
Regarding PRKD2 isoform 3 (UniProt Q9BZL6), the log2 fold change is 0.093 (inactive).
Regarding QKI (UniProt Q96PU8), the log2 fold change was -0.003 (inactive).
For the target PKN1 isoform 2 (UniProt Q16512), the log2 fold change is 0.03 (inactive).
Regarding PRPF38B (UniProt Q5VTL8), the log2 fold change was 0.012 (inactive).
Turning to PTPN12 (UniProt Q05209), the log2 fold change is 0.127 (inactive).
As for PDCD6 (UniProt O75340), the log2 fold change was 0.004 (inactive).
With PPOX (UniProt P50336), the log2 fold change is 0 (inactive).
For POP1 (UniProt Q99575), the log2 fold change is -0.042 (inactive).
Turning to PIKFYVE (UniProt Q9Y2I7), the log2 fold change is 0.013 (inactive).
The same measure for PPP1R35 (UniProt Q8TAP8): -0.074 (inactive); for PSMB4 (UniProt P28070): -0.052 (inactive).
Consider PLIN2 (UniProt Q99541), for which the log2 fold change is 0.013 (inactive).
With PCNT (UniProt O95613), the log2 fold change was 0.045 (inactive).
As for PSMD13 (UniProt Q9UNM6), the log2 fold change is -0.041 (inactive).
PEA15 isoform 2 (UniProt Q15121): the log2 fold change was 0.082 (inactive).
For PARG (UniProt Q86W56) the value was 0.07 (inactive); for PDLIM7 (UniProt Q9NR12), 0.032 (inactive).
The same measure for PEX13 (UniProt Q92968): 0.044 (inactive); for PRKCD (UniProt Q05655): 0.023 (inactive).
Turning to PSMC5 (UniProt P62195), the log2 fold change was -0.034 (inactive).
With PCBP1 (UniProt Q15365), the log2 fold change is 0.021 (inactive).
